IL1B secr inh: inflammasome signaling inhibition, IL-1 beta readout | AID 743279 | 360,000 compounds, 4.7% hits | THP-1 LPS/ATP IL-1B secretion, AlphaLISA, 16 h; active compounds read low | activity change, % at 57.5 µM; in the data active means activity change below about -50%; inconclusive means mostly about -30% to -49%
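THP-1 cells pretreated 1 hr with compounds (up to 57.5 uM final), then stimulated with LPS (250 ng/mL final) plus ATP (1.25 mM final); secreted IL-1B measured by AlphaLISA after 16 hr, decreased signal indicating inhibition.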
TDP1 cell noCPT: qHTS for Inhibitors of human tyrosyl-DNA phosphodiesterase 1 (TDP1): qHTS in cells in absence of CPT; DT40 Tdp1-/- hTDP1 cells, no CPT, ATP luminescence, 48 h; Potency, µM (series often up to 46.2 µM), without a hit: at the top dose activity change, negative = growth inhibition, actives largely listed as inhibitors; 420,000 compounds, 15% hits; further: potency means the concentration at half of the fitted maximal effect; nearly all actives have a fitted effect of over 55% in size
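Luminescent ATP content (CellTiter-Glo) served as the growth readout. Knockout chicken DT40 cells expressing human TDP1 were exposed to compounds without camptothecin for a minimum 48 hr at 37 °C.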
TDP1 cell CPT: DT40-hTDP1 cell growth loss with CPT; chicken DT40 Tdp1-/-;hTDP1 cells + 20 nM CPT, ATP luminescence, 48 h; Potency, µM (titrated, usually from 46.2 µM), without a hit: top-dose activity change, negative = growth inhibition, usual class: inhibitors; 420,000 compounds, 12% hits; further: potency means the concentration at half of the fitted maximal effect; nearly all actives have a fitted effect of over 55% in size
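Chicken DT40 Tdp1-/- cells stably complemented with human TDP1 were seeded at 400 cells/well in medium containing 20 nM camptothecin, exposed to pin-transferred compounds, and grown at 37 °C for at least 48 hr. Viability was read as ATP luminescence.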
LDHA block: blocks human lactate dehydrogenase A. activity change, % (values are at about 110 or 230 µM). AID 1347041. 480,000 compounds, 0.15% hits. purified LDHA, NADH/diaphorase-resazurin fluorescence; active compounds read low; in the data active means activity change below about -30%; inconclusive means mostly about -25% to -30%;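 further: plate controls were DMSO wells for no effect and wells without enzyme for full effect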
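Resorufin fluorescence (ex540/em590), read at 0 and 20 min after diaphorase/resazurin addition, reports the NADH left after a 5 min room-temperature reaction of 2 nM human LDH5 with 0.06 mM NADH and 0.2 mM pyruvate.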
RORg inh: inhibitors of mouse ROR gamma transcriptional activity | Drosophila S2 Gal4-RORgamma UAS-luciferase reporter, 20 h | Potency, µM (doses to about 53.6 µM), without a hit: top-dose activity change, negative = inhibition, hits mostly inhibitors | 310,000 compounds, 5.4% hits | AID 2551; further: potency means the concentration at half of the fitted maximal effect; nearly all actives have a fitted effect of over 60% in size
Target sequence (P51450 whole entry, looked up, the tested form may be a part): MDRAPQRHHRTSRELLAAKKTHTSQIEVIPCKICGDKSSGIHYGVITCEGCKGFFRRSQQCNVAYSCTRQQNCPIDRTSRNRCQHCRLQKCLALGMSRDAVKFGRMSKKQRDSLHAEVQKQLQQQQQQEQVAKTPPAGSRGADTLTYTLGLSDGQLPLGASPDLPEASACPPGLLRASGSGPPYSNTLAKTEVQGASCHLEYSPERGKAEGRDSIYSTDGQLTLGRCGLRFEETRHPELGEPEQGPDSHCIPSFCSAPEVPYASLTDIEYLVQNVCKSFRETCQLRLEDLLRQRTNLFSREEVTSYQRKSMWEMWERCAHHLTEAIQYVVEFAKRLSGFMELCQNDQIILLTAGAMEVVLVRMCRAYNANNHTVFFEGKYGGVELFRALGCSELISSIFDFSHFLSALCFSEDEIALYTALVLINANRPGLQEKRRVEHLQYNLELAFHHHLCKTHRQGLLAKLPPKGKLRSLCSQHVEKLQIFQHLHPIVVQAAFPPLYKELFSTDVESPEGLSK
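A Gal4/UAS one-hybrid system in insect cells: metallothionein-promoter Gal4–ROR gamma fusion plus Photinus luciferase reporter. Copper sulfate 700 uM final, 20 hr ambient incubation, luminescent detection after 10 min with reagent.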
Gal4-VP16 FLuc: counter-screen for ROR gamma inhibitors: Gal4-VP16 reporter; Drosophila S2 Gal4-VP16 UAS-luciferase, luminescence, 20 h; Potency, µM (doses to about 53.6 µM), without a hit: at the highest dose activity, negative = inhibition, usual class: inhibitors; AID 2546; 310,000 compounds, 3.5% hits;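 further: Gal4-VP16 expression switched on by copper sulfate through the metallothionein promoter; potency means the concentration at half of the fitted maximal effect; nearly all actives have a fitted effect of over 50% in size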
An asterisk follows results filed as active; ? = inconclusive; · = no result given; [ ] = remark or other dose. This is a sample that favours compounds with a hit; in the whole collection about 18% have one here. Unless noted, the call rests on the fitted dose curve; in most records, active means well fitted curve in the direction sought with a large enough effect; inconclusive means small, poorly fitted or top-dose-only effect, or another doubt; inactive means no such curve, though single readings can be large; an effect the other way counts as inactive or inconclusive. Unless noted, on the % scale 0 is the no-effect control and ±100 the full control effect.

SMILES | IL1B secr inh | TDP1 cell noCPT | TDP1 cell CPT | LDHA block | RORg inh | Gal4-VP16 FLuc
COc1ccc(-c2ccc([C@H]3[C@H]4C=CC[C@@H](C)[C@@H]4C(=O)N3Cc3ccccc3)c(F)c2)cc1 | -3 | 21µM* | ? | -2 | 16% | -11%
CCCOC(=O)c1cccc(Nc2nc(C(=O)OCC)nc3ccccc23)c1 | · | 13µM* | 16µM* | 1 | · | ·
COc1cc(Cl)ccc1OCc1cc(C(=O)N(C)Cc2cccc3cnccc23)no1 | -64* | 12µM* | 15µM* | -1 | 40% | -15%
Cc1ccc(-c2nc3cccc(C)n3c2Nc2ccc3c(c2)OCO3)o1 | · | ? | 23µM* | 4 | · | ·
CCN(CC)S(=O)(=O)c1ccc2oc(SCC(=O)Nc3cc(C)on3)nc2c1 | -14 | 0.73µM* | 0.65µM* | -8 | · | ·
Cc1ccc(C(=O)NC(O)C(=O)c2ccc(C)cc2)cc1 (stereo unspecified) | · | · | · | 5 | · | ·
O=C(c1cc2cc(Br)ccc2o1)c1ccccc1F | · | · | · | 12 | · | ·
CCn1c(=O)c(C(=O)NNC(=O)Cc2ccccc2)c(O)c2ccccc21 | 1 | ? | ? | -1 | 13µM* | -22%
CCOc1cc2[nH]c(=S)n(C(C)C)c(=O)c2cc1OCC | 42 | ? | 18µM* | -2 | 2µM* | 7.1µM*
CC(OC(=O)c1cc2ccccc2[nH]1)C(=O)Nc1ccccc1 (stereo unspecified) | · | · | · | -11 | · | ·
N#C/C(=C(/O)c1cccc(F)c1)c1nc2ccccc2s1 | -59* | 12µM* | 21µM* | -10 | ? | 13%
CCOC(=O)c1nc(Nc2ccc(N3CCOCC3)cc2)c2ccccc2n1 | -84* | ? | ? | -3 | -3% | 11%
COc1cc(OC)c(C2=CCN(C(=O)COc3ccc(C)cc3Br)CC2)c(OC)c1 | · | · | · | 1 | · | ·
N#C/C(=C(/O)c1cccs1)c1nc2ccccc2[nH]1 | 58 | -21% | ? | -2 | ? | ?
N#Cc1ccc(OCCCOc2ccc(C#N)cc2)cc1 | · | · | · | 5 | · | ·
CCC(C)Nc1nc2c(c(=O)n(C)c(=O)n2C)n1C(C)C (stereo unspecified) | · | · | · | -7 | · | ·
COc1ccc(CCNC(=O)c2cc(COc3c(C)cccc3C)on2)c(OC)c1 | -9 | -27% | 23µM* | -1 | 7% | 13%
C[C@]12CCC3C(CC[C@H]4CCCC[C@]34C)C1CC[C@@]2(O)CNCCO (stereo partly specified) | 2 | ? | 13µM* | -6 | 13% | -2%
COc1cc(NS(=O)(=O)c2c(C)oc3c(F)c(F)c(F)c(F)c23)cc(OC)c1OC | 16 | 18µM* | 23µM* | 0 | 82% | ?
Cc1cc2nc(CSCC(=O)Nc3cccc(C)c3C)cc(=O)n2o1 | · | · | · | -3 | · | ·
CC(NC(=O)CC(C)(C(=O)O)c1ccccc1)c1ccc(F)c(F)c1 (stereo unspecified) | · | · | · | -2 | · | ·
COc1ccccc1-n1c(-c2ccc(F)cc2)coc1=O | 7 | 2% | 15% | 4 | -7% | 8%
O=c1ccc(-c2ccccc2)nn1Cc1ccc(Cl)cc1 | -27 | 16µM* | ? | 0 | · | ·
Cc1ccc(SC(C)C(=O)Nc2ccc(S(=O)(=O)N3CCOCC3)cc2)cc1 (stereo unspecified) | 1 | 16µM* | ? | 4 | -5% | -14%
CCCc1cc(=O)n2nc(N(C)CC(=O)Nc3cccc(F)c3)sc2n1 | · | · | · | -1 | · | ·
SMILES | IL1B secr inh | TDP1 cell noCPT | TDP1 cell CPT | LDHA block | RORg inh | Gal4-VP16 FLuc
O=C(C(Cc1ccccc1)N1C(=O)c2ccccc2C1=O)N1c2ccccc2CCc2ccccc21 (stereo unspecified) | -18 | 6.5µM* | 12µM* | -9 | -23% | -14%
COc1ccc(-c2n[nH]c3c2C(c2ccc(O)cc2)N(c2ccc(Br)cc2)C3=O)cc1 (stereo unspecified) | · | ? | 18µM* | -1 | · | ·
CCOc1ccc(-c2nn(-c3ccccc3)cc2/C=C(\C#N)S(=O)(=O)c2ccccc2)cc1C | -15 | 13µM* | ? | -9 | 2% | -3%
CC1CCCCN1S(=O)(=O)c1ccc(NC(=O)c2cc(=O)c3cc(Cl)ccc3o2)cc1 (stereo unspecified) | · | · | · | 9 | · | ·
CN(C)S(=O)(=O)N1CCN(CC(O)COc2ccc3cc(Br)ccc3c2)CC1 (stereo unspecified) | -3 | 8.2µM* | 15µM* | -1 | 63% | -26%
S=c1[nH]c(-c2ccccc2)cn1/N=C/c1ccncc1 | -9 | -22% | -1% | -5 | 6.3µM* | -14%
Cc1nc(COc2ccccc2C(=O)Nc2nc(-c3ccccc3)cs2)no1 | · | · | · | -2 | · | ·
COc1ccccc1C(=O)N1CCN(c2nc3cc(C)cc(C)c3cc2C#N)CC1 | -9 | 21µM* | 23µM* | 1 | · | ·
COc1ccccc1N1CCN(C(=O)c2cc(C)no2)CC1 | · | · | · | -2 | · | ·
Cc1ccc(OCc2nc(C#N)c(NCCN3CCOCC3)o2)cc1 | · | · | · | 2 | · | ·
CCn1c(CN2CCC(C)CC2)nc2cc(S(=O)(=O)N3CCCCC3)ccc21 | -10 | 13µM* | ? | -2 | · | ·
NS(=O)(=O)c1cccc(NC(=O)CCSc2ccc(Cl)cc2)c1 | 20 | 12µM* | ? | -20 | 7% | -10%
O=S(=O)(c1ccc(S(=O)(=O)N2CCN(C/C=C/c3ccccc3)CC2)cc1)N1CCCC1 | 13 | 12µM* | ? | -1 | 25% | -19%
O=C(N/N=C/c1ccc[nH]1)c1ccc(O)cc1 | 7 | 7% | -3% | 4 | 8.9µM* | ?
Fc1ccccc1CNc1nc(-c2cccnc2)nc2ccccc12 | -97* | 23µM* | ? | -4 | ? | -14%
O=C(NCc1ccccn1)C1c2ccccc2C(=O)N(Cc2ccccc2)C12CCCCC2 (stereo unspecified) | · | · | · | 0 | · | ·
COc1ccc(CCNC(=O)c2c(O)nc3ccccn3c2=O)cc1 | · | ? | ? | 8 | · | ·
CCCc1nc2c3ccccc3ccn2c1Cc1cccc(Cl)c1 | 33 | ? | ? | -1 | · | ·
Cc1ccc(NS(=O)(=O)c2cc(-c3n[nH]c(=O)c4ccccc34)ccc2C)cc1 | -3 | 6.5µM* | 7.3µM* | 1 | ? | -6%

Source: PubChem (National Center for Advancing Translational Sciences (NCATS))
